According to ChEMBL document CHEMBL1157539, “Thousands of chemical starting points for antimalarial lead identification” (Nature, 2010):

How the values were obtained:
Type in all cases: functional
Plasmodium falciparum [1] = experiment: GSK_TCMDC: Inhibition of Plasmodium falciparum 3D7 in whole red blood cells, using parasite LDH activity as an index of growth. Test compounds present at 2uM
Plasmodium falciparum [2] = experiment: GSK_TCMDC: Inhibition of Plasmodium falciparum Dd2 in whole red blood cells, using parasite LDH activity as an index of growth. Test compounds present at 2uM
HepG2 = experiment: GSK_TCMDC: Percent inhibition of human HepG2 cell line. Test compounds present at 10uM.

Compound | Inhibition (Plasmodium falciparum [1]) | Inhibition (Plasmodium falciparum [2]) | Inhibition (HepG2)
CC(CN1CCN(C)CC1)C(=O)Nc1cccc(-c2ccc(-c3nc4cc(C(F)(F)F)ccc4[nH]3)cc2)c1 (stereo not drawn) | 100% | 98% | 11%
Cc1ccc(Cn2cnc3cc(C(=O)Nc4ccc(-c5cccc(CN(C)C)c5)cc4)ccc3c2=O)o1 | 99% | 39% | 22%
O=C(Nc1cccc(CN2CCN(Cc3ccc(O)cc3)CC2)c1)c1ccc(-c2ccccc2)cc1.O=C(O)C(F)(F)F | 100% | 67% | 40%
Cc1cc(NC(=O)Nc2ccc3sccc3c2)c2ccccc2n1 | 99% | 57% | 41%
Cc1nc2nc(N)nc(N)c2c(C)c1Cc1ccc(C(F)(F)F)cc1.Cl | 96% | 22% | 57%
CNCc1ccc(-c2cccc(CNCc3ccc(-c4ccccc4)cc3)c2)c(C(=O)OC)c1.O=C(O)C(F)(F)F | 92% | 19% | 25%
Nc1c(Cl)cc(C(O)CNCCCCCOCCCc2ccc3ncccc3c2)cc1Cl.O=C(O)/C=C/C(=O)O (stereo not drawn) | 96% | 77% | 24%
Cl.Oc1ccccc1CNCC12CC3CC(CC(C3)C1)C2 | 98% | 99% | 0%
Cc1cc(C)cc(OCC(O)CN(CCN2CCOCC2)C(=O)Nc2ccc(Br)cc2)c1.O=C(O)C(F)(F)F (stereo not drawn) | 85% | 19% | 7%
CCCC(C)N(Cc1ccc(C(C)(C)C)cc1)C(=O)c1cccc(OC)c1 (stereo not drawn) | 100% | 89% | 9%
CC(=O)Nc1ccc(CN(Cc2ccc(F)cc2)Cc2cccc(Oc3ccccc3)c2)cc1 | 88% | 82% | 0%
COc1ccc(CN2CCN(Cc3cc(Cl)ccc3O)CC2CCO)c(C)c1C (stereo not drawn) | 94% | 76% | 1%
Cc1c(C(=O)C2CC2CN2CCC(N3CCCCC3)CC2)sc2ccccc12 (stereo not drawn) | 94% | 19% | 35%
O=C(NCCc1ccccc1)N(Cc1ccc(-c2cccc(CN3CCNCC3)c2)cc1)C1CCN(Cc2ccccc2)CC1.O=C(O)C(F)(F)F | 90% | 29% | 27%
C=Cc1c(C2CCN(CCCCNC(=O)c3ccc(-c4ccc(C#N)cc4)cc3)CC2)ccc2c1CCCC2 | 94% | 75% | 75%
CN1CCC(N(Cc2ccc(-c3cnc(NCc4ccccc4)nc3)cc2)S(=O)(=O)c2ccccc2)CC1.O=C(O)C(F)(F)F | 100% | 10% | 48%
Cc1cccc2nc(-c3cccc(-c4ccc(C(=O)NCCc5ccc(O)c(=O)[nH]5)cc4)c3)[nH]c12 | 85% | 30% | 20%
COc1ccc(-c2ccc(NC(=O)c3cccc(C#N)c3)cc2)cc1CN1CCN(C)CC1.O=C(O)C(F)(F)F | 100% | 59% | 26%
Cc1[nH]c(C)c(-c2ccc(OCc3ccc(F)cc3)nc2)c(=O)c1Br | 97% | 97% | 41%
O=C(O)C(F)(F)F.O=[N+]([O-])c1cccc(CNCC2CCN(Cc3ccc(O)cc3)CC2)c1 | 98% | 5% | 8%
COc1ccc(CNCc2cccc(-c3cccc(-c4nc5cc(C(F)(F)F)ccc5[nH]4)c3)c2)cc1.O=C(O)C(F)(F)F | 100% | 91% | 40%
